Compounds without any hit were thinned out: in the full panel of roughly 79,000, 15% have a hit. Values without a mark were called inactive. The source made the active and inactive calls. Cut-off read from the data, not from the text of the source: active = growth inhibition above about 70%; inactive = the rest.
Legend:
[1] = NCI Yeast Anticancer Drug Screen. Data for the sgs1 strain (AID 173);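 note: 0% = growth of vehicle-only control cultures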; details: S. cerevisiae sgs1 mutant, active compounds read high
Outline: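 Treat defined-mutant yeast with compound; measure growth; calculate inhibition relative to vehicle-treated cells.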

[2] = NCI Yeast Anticancer Drug Screen. Data for the mlh1 rad18 strain (AID 175); details: S. cerevisiae mlh1 rad18 strain growth inhibition, active compounds read high
Outline: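 Test agents were incubated with a yeast strain of defined genotype (DNA damage repair defect). Inhibition of growth was derived by comparison with vehicle-exposed cultures.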

[3] = NCI Yeast Anticancer Drug Screen. Data for the rad18 strain (AID 177); details: S. cerevisiae rad18 mutant growth inhibition, active compounds read high
Outline: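 A genetically defined yeast mutant impaired in DNA damage repair was treated with test compounds, then its growth was measured against cultures receiving vehicle alone.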

[4] = NCI Yeast Anticancer Drug Screen. Data for the rad52 strain (AID 147);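 note: 0% = growth of vehicle-treated control cultures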; details: S. cerevisiae rad52 mutant growth inhibition, active compounds read high
Outline: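 Screen used a yeast mutant impaired in DNA repair. After compound exposure, growth was measured. Values reflect inhibition compared with vehicle-treated cells.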

[5] = NCI Yeast Anticancer Drug Screen. Data for the wt1 strain (AID 149);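 note: 0% = growth of vehicle-treated wt1 cultures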; details: S. cerevisiae wt1 strain (SPY 50644) growth inhibition, active compounds read high
Outline: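 wt1 yeast, compound-treated; % growth inhibition vs vehicle control.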

[6] = NCI Yeast Anticancer Drug Screen. Data for the rad50EPP+ strain (AID 151);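 note: 0% = growth of vehicle-treated control cultures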; details: S. cerevisiae rad50 mutant strain, active compounds read high
Outline: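 Exposing the rad50EPP+ strain to each compound, growth was compared with vehicle-only cultures to give inhibition.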

[7] = NCI Yeast Anticancer Drug Screen. Data for the mgt1 strain (AID 153); details: S. cerevisiae mgt1 mutant growth inhibition, active compounds read high
Outline: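 Genetically defined yeast (mgt1) treated with compound; inhibition of growth expressed against vehicle-treated controls.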

[8] = NCI Yeast Anticancer Drug Screen. Data for the rad50 strain (AID 155);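 note: 0% = growth of vehicle-only cultures of the same strain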; details: S. cerevisiae rad50 strain growth inhibition, active compounds read high
Outline: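 Genetically altered yeast (DNA repair pathway); compound treatment; growth inhibition vs vehicle ctrl.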

[9] = NCI Yeast Anticancer Drug Screen. Data for the mec2-1 strain (AID 157); details: S. cerevisiae mec2-1 strain, active compounds read high
Outline: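 Readout is yeast growth inhibition, normalised to vehicle-treated controls, in the mec2-1 strain exposed to compound.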

[10] = NCI Yeast Anticancer Drug Screen. Data for the rad14 strain (AID 159);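 note: 0% = growth of vehicle-treated control cultures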; details: S. cerevisiae rad14 strain growth inhibition, active compounds read high
Outline: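 Test compounds were applied to a repair-deficient yeast strain. Its growth was then compared with that of cultures given vehicle alone, and inhibition was expressed relative to those controls.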

[11] = NCI Yeast Anticancer Drug Screen. Data for the sgs1 mgt1 strain (AID 161);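 note: 0% = growth of cultures given vehicle only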; details: S. cerevisiae sgs1 mgt1 strain, active compounds read high
Outline: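 Percent growth inhibition was derived by comparing compound-exposed mutant yeast with vehicle-exposed cultures. The strain carries alterations in DNA damage repair.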

[12] = NCI Yeast Anticancer Drug Screen. Data for the CLN2oe strain (AID 163);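 note: 0% = growth of vehicle-only control cultures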; details: S. cerevisiae CLN2oe strain, active compounds read high
Outline: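 Values reflect how much compound exposure reduced yeast growth, referenced to vehicle-exposed cells. Assay organism is a strain with a defined genetic change affecting cell-cycle control.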

[13] = NCI Yeast Anticancer Drug Screen. Data for the cln2 rad14 strain (AID 165);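 note: 0% = growth equal to vehicle treated cultures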; details: S. cerevisiae cln2 rad14 strain, active compounds read high
Outline: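 Relative to vehicle controls, growth inhibition of compound-treated cln2 rad14 yeast was recorded.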

[14] = NCI Yeast Anticancer Drug Screen. Data for the bub3 strain (AID 167); details: S. cerevisiae bub3 mutant strain, active compounds read high
Outline: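 Yeast carrying a defined mutation is treated with each compound, and growth is compared with that of vehicle-exposed cells to give inhibition.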

[15] = NCI Yeast Anticancer Drug Screen. Data for the wt2 strain (AID 169);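 note: 0% = growth of vehicle-treated yeast cultures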; details: S. cerevisiae wt2 strain growth inhibition, active compounds read high
Outline: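 Values express reduction in yeast growth under compound treatment, referenced to vehicle-treated cells.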

[16] = NCI Yeast Anticancer Drug Screen. Data for the mlh1 strain (AID 171);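 note: 0% = growth of vehicle-treated control cultures of the same strain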; details: S. cerevisiae mlh1 strain growth inhibition, active compounds read high
Outline: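 Steps: expose the defined-mutant yeast strain to compound; expose a parallel culture to vehicle; measure growth; express compound effect as inhibition relative to the vehicle culture.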

[17] = at 5.0 µM (retest, dose inferred, filed as 0.5)
[18] = at 50.0 µM (retest, dose inferred, filed as 5.0)

O=NN(CCCl)C(=O)NCCCl
growth inhibition ([1]; at 1.2 µM): -2% | growth inhibition ([1]; at 3.7 µM): -1% | growth inhibition ([1]; at 11.0 µM): 1% | growth inhibition ([1]; at 33.0 µM): 10% | growth inhibition ([1]; at 100.0 µM): 33% | growth inhibition ([2]; at 50.0 µM): 43% | growth inhibition ([3]; at 1.2 µM): 4% | growth inhibition ([3]; at 3.7 µM): 13% | growth inhibition ([3]; at 11.0 µM): 45% | growth inhibition ([3]; at 33.0 µM): 85% (active) | growth inhibition ([3]; at 100.0 µM): 94% (active)

NC(N)=N/N=C/c1cc(Cl)cc(Cl)c1O
growth inhibition ([4]; at 1.2 µM): 5% | growth inhibition ([4]; at 3.7 µM): 4% | growth inhibition ([4]; at 11.0 µM): 21% | growth inhibition ([4]; at 33.0 µM): 51% | growth inhibition ([4]; at 100.0 µM): 98% (active) | growth inhibition ([5]; at 1.2 µM): -14% | growth inhibition ([5]; at 3.7 µM): -19% | growth inhibition ([5]; at 11.0 µM): -29% | growth inhibition ([5]; at 33.0 µM): 1% | growth inhibition ([5]; at 100.0 µM): 95% (active) | growth inhibition ([6]; at 1.2 µM): 19% | growth inhibition ([6]; at 3.7 µM): 49% | growth inhibition ([6]; at 11.0 µM): 50% | growth inhibition ([6]; at 33.0 µM): 60% | growth inhibition ([6]; at 100.0 µM): 74% (active) | growth inhibition ([7]; at 1.2 µM): 18% | growth inhibition ([7]; at 3.7 µM): 17% | growth inhibition ([7]; at 11.0 µM): 33% | growth inhibition ([7]; at 33.0 µM): 88% (active) | growth inhibition ([7]; at 100.0 µM): 99% (active) | growth inhibition ([8]; at 1.2 µM): -15% | growth inhibition ([8]; at 3.7 µM): -7% | growth inhibition [8, 17]: 63% | growth inhibition ([8]; at 11.0 µM): 4% | growth inhibition ([8]; at 33.0 µM): 46% | growth inhibition [8, 18]: 95% (active) | growth inhibition ([8]; at 50.0 µM): 79.7% (active) | growth inhibition ([8]; at 100.0 µM): 97% (active) | growth inhibition ([9]; at 1.2 µM): -29% | growth inhibition ([9]; at 3.7 µM): -18% | growth inhibition [9, 17]: 73% (active) | growth inhibition ([9]; at 11.0 µM): -21% | growth inhibition ([9]; at 33.0 µM): 23% | growth inhibition [9, 18]: 96% (active) | growth inhibition ([9]; at 50.0 µM): 61.9% | growth inhibition ([9]; at 100.0 µM): 98% (active) | growth inhibition ([10]; at 1.2 µM): -8% | growth inhibition ([10]; at 3.7 µM): 1% | growth inhibition ([10]; at 11.0 µM): 12% | growth inhibition ([10]; at 33.0 µM): 72% (active) | growth inhibition ([10]; at 100.0 µM): 98% (active) | growth inhibition [11, 17]: 4% | growth inhibition [11, 18]: 98% (active) | growth inhibition ([12]; at 1.2 µM): 15% | growth inhibition ([12]; at 3.7 µM): 23% | growth inhibition ([12]; at 11.0 µM): 21% | growth inhibition ([12]; at 33.0 µM): 33% | growth inhibition ([12]; at 100.0 µM): 93% (active) | growth inhibition [13, 17]: 54% | growth inhibition [13, 18]: 93% (active) | growth inhibition ([14]; at 1.2 µM): -7% | growth inhibition ([14]; at 3.7 µM): -6% | growth inhibition [14, 17]: 46% | growth inhibition ([14]; at 11.0 µM): 4% | growth inhibition ([14]; at 33.0 µM): 49% | growth inhibition [14, 18]: 96% (active) | growth inhibition ([14]; at 100.0 µM): 97% (active) | growth inhibition ([15]; at 1.2 µM): -49% | growth inhibition ([15]; at 3.7 µM): -40% | growth inhibition ([15]; at 11.0 µM): -30% | growth inhibition ([15]; at 33.0 µM): 30% | growth inhibition ([15]; at 100.0 µM): 97% (active) | growth inhibition ([16]; at 1.2 µM): 12% | growth inhibition ([16]; at 3.7 µM): 9% | growth inhibition ([16]; at 11.0 µM): 21% | growth inhibition ([16]; at 33.0 µM): 68% | growth inhibition ([16]; at 100.0 µM): 98% (active) | growth inhibition ([1]; at 1.2 µM): -12% | growth inhibition ([1]; at 3.7 µM): -14% | growth inhibition ([1]; at 11.0 µM): -1% | growth inhibition ([1]; at 33.0 µM): 37% | growth inhibition ([1]; at 100.0 µM): 98% (active) | growth inhibition [2, 17]: 55% | growth inhibition [2, 18]: 97% (active) | growth inhibition ([2]; at 50.0 µM): 58.2% | growth inhibition ([3]; at 1.2 µM): -8% | growth inhibition ([3]; at 3.7 µM): -11% | growth inhibition ([3]; at 11.0 µM): -6% | growth inhibition ([3]; at 33.0 µM): 49% | growth inhibition ([3]; at 100.0 µM): 95% (active)

Cc1ccc(Nc2n[nH]c(=S)s2)cc1
growth inhibition ([4]; at 1.2 µM): -2% | growth inhibition ([4]; at 3.7 µM): 2% | growth inhibition ([4]; at 11.0 µM): 6% | growth inhibition ([4]; at 33.0 µM): 74% (active) | growth inhibition ([4]; at 100.0 µM): 94% (active) | growth inhibition ([5]; at 1.2 µM): -21% | growth inhibition ([5]; at 3.7 µM): -12% | growth inhibition ([5]; at 11.0 µM): -19% | growth inhibition ([5]; at 33.0 µM): 35% | growth inhibition ([5]; at 100.0 µM): 92% (active) | growth inhibition ([6]; at 1.2 µM): -13% | growth inhibition ([6]; at 3.7 µM): -10% | growth inhibition ([6]; at 11.0 µM): -11% | growth inhibition ([6]; at 33.0 µM): 6% | growth inhibition ([6]; at 100.0 µM): 68% | growth inhibition ([7]; at 1.2 µM): -6% | growth inhibition ([7]; at 3.7 µM): -5% | growth inhibition ([7]; at 11.0 µM): -3% | growth inhibition ([7]; at 33.0 µM): 65% | growth inhibition ([7]; at 100.0 µM): 94% (active) | growth inhibition ([8]; at 1.2 µM): 5% | growth inhibition ([8]; at 3.7 µM): -1% | growth inhibition [8, 17]: 44% | growth inhibition ([8]; at 11.0 µM): 0% | growth inhibition ([8]; at 33.0 µM): 72% (active) | growth inhibition [8, 18]: 80% (active) | growth inhibition ([8]; at 50.0 µM): 87% (active) | growth inhibition ([8]; at 100.0 µM): 93% (active) | growth inhibition ([9]; at 1.2 µM): -13% | growth inhibition ([9]; at 3.7 µM): -29% | growth inhibition [9, 17]: 39% | growth inhibition ([9]; at 11.0 µM): -27% | growth inhibition ([9]; at 33.0 µM): 13% | growth inhibition [9, 18]: 55% | growth inhibition ([9]; at 50.0 µM): 86% (active) | growth inhibition ([9]; at 100.0 µM): 93% (active) | growth inhibition ([10]; at 1.2 µM): -14% | growth inhibition ([10]; at 3.7 µM): -28% | growth inhibition ([10]; at 11.0 µM): -11% | growth inhibition ([10]; at 33.0 µM): 81% (active) | growth inhibition ([10]; at 100.0 µM): 95% (active) | growth inhibition [11, 17]: 1% | growth inhibition [11, 18]: 91% (active) | growth inhibition ([12]; at 1.2 µM): 11% | growth inhibition ([12]; at 3.7 µM): 2% | growth inhibition ([12]; at 11.0 µM): 3% | growth inhibition ([12]; at 33.0 µM): 40% | growth inhibition ([12]; at 100.0 µM): 91% (active) | growth inhibition [13, 17]: 60% | growth inhibition [13, 18]: 94% (active) | growth inhibition ([14]; at 1.2 µM): 1% | growth inhibition ([14]; at 3.7 µM): -12% | growth inhibition [14, 17]: 45% | growth inhibition ([14]; at 11.0 µM): -3% | growth inhibition ([14]; at 33.0 µM): 53% | growth inhibition [14, 18]: 91% (active) | growth inhibition ([14]; at 100.0 µM): 93% (active) | growth inhibition ([15]; at 1.2 µM): -12% | growth inhibition ([15]; at 3.7 µM): -6% | growth inhibition ([15]; at 11.0 µM): -17% | growth inhibition ([15]; at 33.0 µM): 47% | growth inhibition ([15]; at 100.0 µM): 92% (active) | growth inhibition ([1]; at 1.2 µM): -34% | growth inhibition ([1]; at 3.7 µM): -36% | growth inhibition ([1]; at 11.0 µM): -25% | growth inhibition ([1]; at 33.0 µM): 41% | growth inhibition ([1]; at 100.0 µM): 88% (active) | growth inhibition [2, 17]: 36% | growth inhibition [2, 18]: 60% | growth inhibition ([2]; at 50.0 µM): 85.7% (active) | growth inhibition ([3]; at 1.2 µM): -17% | growth inhibition ([3]; at 3.7 µM): -10% | growth inhibition ([3]; at 11.0 µM): 0% | growth inhibition ([3]; at 33.0 µM): 80% (active) | growth inhibition ([3]; at 100.0 µM): 94% (active)
